From PubChem BioAssay
M1 antag: antagonists of human M1 muscarinic receptor; P11229; CHO-K1 hM1, Fluo-8 calcium fluorescence, ACh EC80 antagonist; inhibition, % at 3 µM; 360,000 tested, 1.3% active; AID 588852;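 active means percent inhibition above its own plate's cutoff, namely the mean of that plate's compound wells plus 3 SD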;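 further: peak over basal fluorescence ratio during 140 s after agonist addition; 0% = ACh EC80 plus DMSO and 100% = DMSO alone without agonist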
Target sequence (P11229 whole entry, looked up): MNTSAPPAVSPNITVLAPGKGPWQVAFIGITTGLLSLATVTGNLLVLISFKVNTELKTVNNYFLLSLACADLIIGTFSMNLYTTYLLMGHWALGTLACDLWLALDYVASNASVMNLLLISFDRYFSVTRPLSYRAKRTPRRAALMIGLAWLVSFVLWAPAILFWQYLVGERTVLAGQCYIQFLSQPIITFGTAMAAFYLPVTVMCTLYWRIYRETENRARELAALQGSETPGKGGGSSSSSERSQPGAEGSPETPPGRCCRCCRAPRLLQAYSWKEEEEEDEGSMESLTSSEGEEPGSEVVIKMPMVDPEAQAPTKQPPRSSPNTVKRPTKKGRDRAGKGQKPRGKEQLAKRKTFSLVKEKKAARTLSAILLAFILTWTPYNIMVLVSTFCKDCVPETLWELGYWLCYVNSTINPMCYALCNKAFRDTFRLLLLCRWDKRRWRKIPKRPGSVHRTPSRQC
CHO-K1 Ca PAM: M1 PAM counterscreen hit in parental CHO-K1 cells | ATP EC20, Fluo-8 calcium fluorescence; 0% at ATP EC20, 100% at ATP max | activation, % at 3 µM | 360,000 tested, 0.02% active | AID 602247;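 active means activation above the run cutoff, the mean activation of all test compounds plus 3 SD, cut at about 40% in these data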;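 further: peak over basal fluorescence ratio in a 140 s read after ATP addition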
CHO-K1 Ca ag: nonselective activator or artifact in parental CHO-K1 cells | Fluo-8 calcium fluorescence; scaled to maximal ATP response, vehicle zero | activation, % at 3 µM | 360,000 tested, 0.48% active | AID 602248; in the data active means activation above about 15%;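 further: untransfected CHO-K1 host cells lacking M1 receptor as counterscreen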
M1 PAM: potentiates human M1 receptor response to acetylcholine. AID 588819. CHO-K1 hM1, Fluo-8 calcium fluorescence, ACh EC20; 0% = ACh EC20, 100% = maximal ACh. activation, % at 3 µM. 360,000 tested, 0.088% active. P11229; in the data active means activation above about 19%, passing the limit was not always enough
CHO-K1 Ca antag: nonselective inhibitor or artifact in parental CHO-K1 cells | AID 602250 | inhibition, % at 3 µM | ATP-induced calcium, Fluo-8 fluorescence | 360,000 tested, 0.6% active;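 active means inhibition above a per-plate cutoff, the plate's mean sample inhibition plus 3 SD, cut at about 24% in these data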;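 further: 0% = DMSO plus EC80 ATP and 100% = DMSO alone without ATP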
M1 ag: activates human CHRM1 receptor. activation, % at 3 µM. 360,000 tested, 0.33% active. AID 588814. P11229. CHO-K1 hM1, Fluo-8 calcium fluorescence, agonist mode; 0% DMSO, 100% acetylcholine EC100;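 active means activation above the run's mean compound activation plus 3 SD, cut at about 16% in these data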;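 further: peak over basal fluorescence ratio within a 140 s kinetic read after compound addition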
Starred values were filed as active, the others as inactive. A selection: hits, their analogues and other compounds. The true share with any hit is near 2.3%.

SMILES	M1 antag	CHO-K1 Ca PAM	CHO-K1 Ca ag	M1 PAM	CHO-K1 Ca antag	M1 ag
Cc1cccc(C(=O)Oc2ccc3ccc(O)cc3c2)c1	0	3	6	0	17	-3
Cc1ccc(C(=O)N2CCCC(N(C)Cc3ccccc3)C2)s1 (configuration not stated)	9	6	1	-5	-18	-7
COc1ccc(NC(=S)N2CCN(C(c3ccccc3)c3ccccc3)CC2)c(OC)c1	46*	22	1	-33	-8	-14
Cc1ccccc1C(=O)N1CCN(c2ccc(NC(=S)NC(=O)c3ccco3)cc2)CC1	15	2	15*	-9	6	12
O=C(N/N=C/c1ccc2cccc(OCc3ccccc3)c2n1)c1ccc(Cl)cc1	34*	-4	2	-10	19	-1
CN1CCC(OC(=O)COc2ccc(F)cc2)CC1	-13	21	1	8	-19	-8
OC(C#CCN1CCCCCC1)(c1ccccc1)c1cccnc1 (configuration not stated)	99*	14	4	-26	-13	-5
CC(=O)c1ccc(NC(=S)NNC(=O)c2ccncc2)cc1	5	-3	0	-3	2	-5
CCc1cc(C(=O)Nc2cc(Cl)ccc2N2CCN(C)CC2)sc1C	-11	-20	0	11	28*	0
CCC(C)C(NC(=O)C(Cc1ccc(O)cc1)NC(=O)OCc1ccccc1)C(=O)OC (configuration not stated)	9	3	0	2	8	-2
O=C(Nc1ccc(S(=O)(=O)Nc2nccs2)cc1)c1cnc(Cl)c(Cl)c1	-7	10	1	4	-5	-6
O=c1oc2ccccc2c(Nc2ccc(Cl)cc2)c1[N+](=O)[O-]	-1	4	12	-5	-4	1
Cc1nc2c(OCc3cc(Cl)cc(Cl)c3)cccn2c1N(C)C(=O)CCC1CCCC1	38*	-8	3	-17	5	-7
COc1ccccc1C(CNC(=O)c1ccc(NS(=O)(=O)c2ccc(F)c(C)c2)cc1)N1CCCC1 (configuration not stated)	22	7	0	-13	-1	-6
OCC1CCCCN1CC(O)COC(c1ccc(F)cc1)c1ccc(F)cc1 (configuration not stated)	-13	12	2	0	-16	-8
CN(C)CCC(Oc1ccccc1OCc1ccccc1)c1ccccc1 (configuration not stated)	46*	7	11	-21	-4	1
C[C@H](CO)N1C[C@H](C)[C@@H](CN(C)S(=O)(=O)c2cccs2)Oc2ccc(NC(=O)Cn3cnnn3)cc2C1=O	26*	14	0	-22	-9	-10
Cc1onc(-c2c(Cl)cccc2Cl)c1C(=O)c1c[nH]c(C(=O)NCCCN2CCOCC2)c1	76*	18	1	-22	2	-6
CCOc1ccc(NS(=O)(=O)c2cc3c(cc2C)N(C)CCO3)cc1	24	14	7	-16	13	-1
CCN1CCCC1CNCc1ccccc1OCc1ccc(F)cc1 (configuration not stated)	32*	1	0	-20	-1	-9
CCOC(=O)Cc1ccc(Nc2nc(NCCOC)nc3ccsc23)cc1	42*	-11	5	-30	-2	-5
CSc1nc(N)nc2c1ncn2CC(=O)NCc1ccc2[nH]ccc2c1	5	5	0	0	-1	-5
CCN1CCN(C(=O)c2cc(S(=O)(=O)N3CCCCC3)ccc2Cl)CC1	-3	0	0	9	-6	-4
O=C(COc1ccc(Nc2ccccc2)cc1)Nc1ccncc1	23	-18	15*	-9	9	3
Cc1nn(-c2ccccc2)c(Cl)c1/C=N/O	7	5	0	-1	10	-7
SMILES	M1 antag	CHO-K1 Ca PAM	CHO-K1 Ca ag	M1 PAM	CHO-K1 Ca antag	M1 ag
CCc1nc2ccccc2c(C(=O)OCC(=O)Nc2cccc(S(=O)(=O)N3CCOCC3)c2)c1C	28*	-6	3	-9	15	-4
c1ccc(C(Cc2nc(-c3ccncc3)no2)c2ccccc2)cc1	24*	-2	5	-16	15	-3
CC1CCCC(C)N1C(=O)COC(=O)CNC(=O)c1sc2ccccc2c1Cl (configuration not stated)	-6	-16	19*	4	18	-2
O=C(COC(=O)C1(c2ccccc2)CCCC1)N1CCNC1=O	-12	10	1	3	-8	-6
Cc1cc(C)c(C#N)c(SCC(O)COc2ccc(Br)cc2)n1 (configuration not stated)	61*	-5	4	-33	-3	-10
CC(=O)Oc1ccccc1Cn1c(C)c(C(=O)N(C)Cc2ccc(F)cc2)sc1=O	7	0	2	-6	10	2
CCCNC(=O)c1cc(C2CCCCN2S(=O)(=O)Cc2cccc(C(F)(F)F)c2)on1 (configuration not stated)	-14	13	0	1	-11	-8
O=C(c1ccco1)N1CCN(C(c2cccs2)c2nnnn2C2CCCCC2)CC1 (configuration not stated)	4	-8	0	-6	-9	-12
CCc1cccc(OCCOC(=O)CNS(=O)(=O)c2ccc(NC(C)=O)cc2)c1	8	-21	2	-5	-1	0
CCN1CCN(C(=O)c2cc3cc(F)ccc3[nH]2)CC1	-9	-29	0	9	34*	-6
CC1(C)Oc2cc3oc(=O)ccc3c3c2C2C1CCC(C)(O3)C2O (configuration not stated)	-1	17	0	2	-2	-2
O=C(/C(N=Nc1cccc(C(F)(F)F)c1)=C(/O)c1cccs1)C(F)(F)F	-7	21	16*	9	2	1
O=C(NCC1CCCO1)c1cccc2c1C(=O)c1ccc(N3CCC(Cc4ccccc4)CC3)cc1S2(=O)=O (configuration not stated)	38*	-3	17*	-23	12	17*
Cc1ccc(-c2nnn(CC(=O)N3CCCCC3)n2)cc1	-16	3	0	22	-1	1
CCN1CCN(C2=CC3=CC(=C(C#N)C#N)CCC3CC2)CC1 (configuration not stated)	101*	-22	366*	-25	78*	591*
O=C(NCc1ccco1)c1ccc(CN2CCOCC2)cc1	22	-8	0	-8	24*	0
